# The panel holds about 79,000 compounds, 15% with a hit somewhere; the sample as a whole holds those more often. A number with no mark means an inactive call. The source made the active and inactive calls. Cut-off read from the data, not from the text of the source: active = growth inhibition above about 70%; inactive = the rest.
# Legend:
# [1] = NCI Yeast Anticancer Drug Screen. Data for the rad50 strain (AID 155);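 note: 0% = growth of vehicle-only cultures of the same strain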; details: S. cerevisiae rad50 strain growth inhibition; at 50.0 µM; hits give high values
# Procedure, shortened: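 Yeast carrying a defined DNA repair defect were exposed to test compounds, and growth was compared with vehicle-treated controls to give percent inhibition.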
# [2] = NCI Yeast Anticancer Drug Screen. Data for the mec2-1 strain (AID 157); details: S. cerevisiae mec2-1 strain, at 50.0 µM, hits give high values
# Procedure, shortened: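 Mutant yeast (mec2-1) grown with compound; growth inhibition relative to vehicle control reported.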
# [3] = NCI Yeast Anticancer Drug Screen. Data for the sgs1 mgt1 strain (AID 161);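 note: 0% = growth of cultures given vehicle only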; details: S. cerevisiae sgs1 mgt1 strain, at 50.0 µM, hits give high values
# Procedure, shortened: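 Growth of a repair-deficient yeast mutant was monitored after compound treatment and expressed as inhibition relative to vehicle-treated cultures.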
# [4] = NCI Yeast Anticancer Drug Screen. Data for the cln2 rad14 strain (AID 165);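 note: 0% = growth equal to vehicle treated cultures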; details: S. cerevisiae cln2 rad14 strain, at 50.0 µM, hits give high values
# Procedure, shortened: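 Readout is yeast growth inhibition versus vehicle-treated controls, using a strain with cln2 and rad14 alterations exposed to compound.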
# [5] = NCI Yeast Anticancer Drug Screen. Data for the bub3 strain (AID 167); details: S. cerevisiae bub3 mutant strain, at 50.0 µM, hits give high values
# Procedure, shortened: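 Compounds were applied to a genetically altered yeast strain carrying a cell-cycle control defect. Growth inhibition was scored against vehicle-treated controls.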
# [6] = NCI Yeast Anticancer Drug Screen. Data for the mlh1 rad18 strain (AID 175); details: S. cerevisiae mlh1 rad18 strain growth inhibition; at 50.0 µM; hits give high values
# Procedure, shortened: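 Genetically defined yeast (DNA repair-deficient) exposed to compounds; growth inhibition determined relative to vehicle.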
SMILES,growth inhibition [1],growth inhibition [2],growth inhibition [3],growth inhibition [4],growth inhibition [5],growth inhibition [6]
CCCCN(CCCC)C(C)=O,-45.1%,-4.85%,17.1%,-35%,5.15%,-8.2%
CCOC(=O)C(Cc1cn(S(=O)(=O)c2ccc(C)cc2)cn1)P(=O)(OCC)OCC (stereo not drawn),-34.5%,-4.45%,-13.4%,14.2%,-16.7%,-14.3%
C1=C(CN2CCCCC2)Oc2ccccc2O1,25.3%,36.9%,42.5%,46%,21.3%,34.9%
OC1c2cc(Br)ccc2-c2c(F)cc(Br)cc21 (stereo not drawn),4.9%,-6.75%,-5.3%,4.65%,1.9%,-10.9%
CC1(C)COC(C)(Cc2ccccc2)OC1,-5.9%,3.55%,-15.7%,-65.3%,-22.1%,-11.7%
NC(=O)C(=CNC(=S)Nc1cccc(C(F)(F)F)c1)C(N)=O,-45%,-44.5%,-14.8%,16.4%,5.5%,-56%
Cn1nc(-c2ccccc2)c(C(=O)/C=C/c2ccc(Cl)cc2)c(N2CCCCC2)c1=O,-30.9%,-21.9%,-36.2%,1.75%,-22.9%,-22.2%
O=C(CI)Nc1ccc2oc(=O)c(C(=O)O)cc2c1,-7%,-6.05%,4.85%,-64.4%,-2.9%,-12.8%
N#CC(C#N)=C/C=C/C=C/c1c(Cl)cccc1Cl,-6%,1.8%,0.95%,-3.25%,-6.8%,-14.4%
CC(=S)NC(=O)Nc1cccc2ccccc12,19.2%,-8.45%,2.4%,-50.6%,-10.2%,10.8%
O=c1cc(-c2cccc(OC(F)(F)F)c2)[nH]c2cc3c(cc12)OCO3,-6.25%,2.75%,-5.05%,13.8%,19.7%,-24.2%
CC(=O)NCS(=O)(=O)O,-25.3%,-13.4%,-0.9%,-34%,-12.3%,-9.55%
C#CCOc1c(C(=O)OCC)c(=O)n(C)c2ccccc12,-10%,-17.1%,12.8%,9.4%,3.55%,1.7%
CC1(C)CC2(C)NCCN2C(=S)N1 (stereo not drawn),3.25%,2.3%,15.8%,12.2%,-5.45%,-7.8%
O=C1c2ccccc2-c2nc3cc4ccccc4cc3nc21,20.1%,15.6%,22.5%,5.85%,11.4%,74% (active)
O=C(c1ccccc1)c1nc2ccc(Cl)cc2cc1C(Br)Br,17.9%,-2.75%,25.1%,15.1%,28.8%,17.9%
CC(C)(C#N)OC(=O)Nc1cccc(Cl)c1,5.55%,-5.6%,3.75%,-35.1%,-30.6%,-26.8%
CCOC(=O)C(=O)c1c(C)[nH]c(C)c1C(=O)OCC,-2.15%,-4.8%,17.1%,-23.1%,7.3%,-9.1%
O=c1ccn(-c2ccccn2)c(=O)n1-c1ccccn1,18.9%,-15.9%,2.95%,24.3%,-6.35%,-31.8%
C[C@]12CC[C@@H]3c4ccc(OS(=O)(=O)O)cc4CC[C@H]3[C@@H]1CCC2=O,22.2%,-0.4%,12.2%,18.4%,23.6%,3.15%
CC(C)(C)c1ccc(SCC#CCOc2ccc(Cl)cc2)cc1,-6.2%,4.2%,-4.8%,-23.6%,-7.3%,-20.4%
O=C(CCCCCC(=O)CC(=O)CCc1ccccc1)CC(=O)CCc1ccccc1,53.3%,36.4%,53.5%,15.4%,19.1%,56.6%
C=CCOc1ccc(C2CCCCC2)cc1,42%,16.9%,20.5%,11.6%,-2.75%,18.3%
N#CC1=C(O)/C(=C\c2ccc(Cl)cc2)N=C1N,-28.3%,-14.3%,-7.8%,-13.9%,-6.2%,-3.35%

SMILES,growth inhibition [1],growth inhibition [2],growth inhibition [3],growth inhibition [4],growth inhibition [5],growth inhibition [6]
O=C1OC2C(O)C3CC1C2O3 (stereo not drawn),-8.15%,-6.05%,-5.5%,-6.85%,-2.25%,0.45%
Fc1ccc(CN2COc3c(ccc4cccnc34)C2)c(F)c1,57.6%,43.6%,57.1%,29.6%,49%,52.2%
COc1ccccc1C(C)C,-11.1%,-3.8%,-0.85%,-21.8%,-6.45%,-16.2%
COc1cc(NCCCCC2CCCCN2)c2ncccc2c1 (stereo not drawn),15.7%,2%,39%,-11.4%,55.5%,48.8%
CC(N)/C(N)=N/O (stereo not drawn),11.2%,4.9%,-0.95%,-2.45%,18.4%,15%
O=C1Cc2c([nH]c3ccc(Cl)cc23)-c2ccccc2N1,5.55%,2.1%,-50.9%,13.8%,-7.9%,17.1%
COc1ccc(/C=C(\C)C=C(C#N)C#N)cc1,45.5%,39.8%,52%,38%,45.1%,59.7%
C=CCN(CC=C)C(=O)Nc1cccc2c(NC(=O)N(CC=C)CC=C)cccc12,-24%,-23.6%,-17.5%,4.5%,-21.8%,-23.4%
Cc1cc(C)c2c(c1)CSCc1cc(C)cc(C)c1-2,15.7%,-2.65%,19.1%,10%,1.05%,16.1%
O=[N+]([O-])C(/C=C(\Cl)[N+](=O)[O-])=C1Nc2ccccc2N1,29.9%,45.1%,57.2%,19.4%,21.1%,50.5%
Oc1ccccc1CNCc1nc2ccccc2[nH]1,-8.1%,-1.7%,-11.6%,-8.7%,-4.4%,18.6%
C[n+]1c(-c2ccc(/C=N/NC(=O)C(=O)N/N=C/c3ccc(-c4cn5ccsc5[n+]4C)cc3)cc2)cn2ccsc21,85.5% (active),88% (active),86.8% (active),76.6% (active),88.7% (active),86.5% (active)
NC(=O)c1cccc(F)c1,13.8%,5.3%,-10%,10.2%,2.1%,14.9%
FC(F)(F)C(F)(F)C(F)(F)C(F)(F)C(F)(F)C(F)(F)C(F)(F)c1noc(C(F)(F)C(F)(F)C(F)(F)C(F)(F)C(F)(F)C(F)(F)C(F)(F)F)n1,-0.55%,6.5%,-5.4%,-5.25%,0.85%,17.4%
COc1ccc2cc(C(=O)Nc3ccc(O)c(C(=O)O)c3)ccc2c1OC,-2.2%,0.5%,-7.6%,-10.6%,2.95%,-22.6%
COc1ccc(-c2cc(-c3ccccc3)nc(-c3cccc([N+](=O)[O-])c3)c2)cc1,-1.6%,-4.4%,11.4%,-3.75%,21.2%,18.4%
Cc1ccc2c(c1)-c1c3c(nn1C)-c1ccccc1SC3O2 (stereo not drawn),-0.35%,-7.75%,-13.1%,-3.6%,-5.75%,9.15%
CCOc1ccc(NC(=O)c2ccccc2O)cc1,26.9%,14%,17.7%,-9.05%,17.3%,43.3%
Cc1cc(N(CCC#N)CCC#N)ccc1N=Nc1cccc(C(=O)O)c1,-40.4%,-33.8%,-10%,-16.4%,-33.8%,-27.1%
CC1=c2c(oc3cc(O)c(Nc4c(C)cc(O)cc4O)c(C)c23)=CC(=O)C1=Nc1c(C)cc(O)cc1O,17.9%,7.8%,0.45%,-2.3%,-35%,18.4%
O=C(NC1CCCCC1Cl)C1CCCCC1 (stereo not drawn),17.1%,18.6%,2.15%,5.4%,-6.7%,-14.8%
O=C(COc1cc(Cl)c(Cl)cc1Cl)Nc1ccccc1Br,2.5%,-6.9%,0.1%,-15.9%,2.2%,-8.85%
Cc1cc(=O)[nH]c(=S)n1-c1nc2ccccc2o1,-11.2%,7.65%,-0.8%,-9.55%,-27.6%,12.8%
O=[N+]([O-])c1ccc(/C=N\N=P(c2ccccc2)(c2ccccc2)c2ccccc2)cc1,-6.25%,3.25%,12.8%,1.9%,-4.65%,-3.85%

# Reference: PubChem BioAssay (NCI)
